LYPLA1 inh – blocks human lysophospholipase 1, a PME1 counter-screen. O75608. recombinant LYPLA1, FP-Rh probe fluorescence polarization. inhibition, % at 5.9 µM. actives 0.16% (n = 320,000);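 active = inhibition above the mean of all tested compounds plus 3 SD, set per campaign, cut at about 14% in these data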;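 note: inhibitors block serine hydrolase probe labeling of LYPLA1 so polarization falls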
PAD4 FP inh – blocks human protein arginine deiminase 4. recombinant PAD4, RCA probe fluorescence polarization. inhibition, % at 6.36 µM. actives 0.41% (n = 330,000);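 active = percent inhibition above a cutoff equal to the mean of all tested compounds plus 3 SD, cut at about 15% in these data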
Fam108B counter – counter-screen for RBBP9 inhibitors: inhibitors of mouse Fam108B. recombinant Fam108B, FP-Rh probe fluorescence polarization. inhibition, % at 9.51 µM. actives 0.33% (n = 300,000). AID 1947;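 active = inhibition above the screen mean inhibition plus 3 SD, computed separately per campaign, cut at about 18% in these data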;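 note: inhibitors lower polarization as less probe binds the enzyme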
PME-1 inh – blocks human protein phosphatase methylesterase 1 | Q9Y570 | recombinant PME-1, FP-Rh probe fluorescence polarization | inhibition, % at 5.9 µM | actives 0.53% (n = 320,000) | AID 2130;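 active = inhibition above the campaign mean of all compounds plus 3 SD, cut at about 26% in these data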;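 note: competitive labeling of PME-1 active site by serine hydrolase directed probe; inhibitors block probe labeling so polarization falls and inhibition rises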
LYPLA2 inh – LYPLA2 (human) inhibition in PME1 counter-screen. actives 0.38% (n = 320,000). inhibition, % at 5.9 µM. AID 2177. recombinant LYPLA2, FP-Rh probe fluorescence polarization. O95372;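 active = inhibition above the screen-wide mean plus 3 SD, limit set per campaign, cut at about 26% in these data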
Target sequence (O95372 whole entry, looked up): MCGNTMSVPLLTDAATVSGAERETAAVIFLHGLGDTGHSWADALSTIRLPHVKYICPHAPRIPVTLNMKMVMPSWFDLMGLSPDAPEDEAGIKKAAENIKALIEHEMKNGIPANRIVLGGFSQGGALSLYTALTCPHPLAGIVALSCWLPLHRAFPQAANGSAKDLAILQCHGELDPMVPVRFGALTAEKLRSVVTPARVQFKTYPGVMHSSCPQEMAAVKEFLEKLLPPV
GSTO1 inh – counter-screen for RBBP9 inhibitors: inhibitors of human GSTO1; inhibition, % at 5.96 µM; P78417; recombinant GSTO1, activity-based probe fluorescence polarization; actives 1.1% (n = 300,000);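 active = inhibition above the campaign mean inhibition plus 3 SD, cut at about 35% in these data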
Target sequence (P78417 whole entry, looked up): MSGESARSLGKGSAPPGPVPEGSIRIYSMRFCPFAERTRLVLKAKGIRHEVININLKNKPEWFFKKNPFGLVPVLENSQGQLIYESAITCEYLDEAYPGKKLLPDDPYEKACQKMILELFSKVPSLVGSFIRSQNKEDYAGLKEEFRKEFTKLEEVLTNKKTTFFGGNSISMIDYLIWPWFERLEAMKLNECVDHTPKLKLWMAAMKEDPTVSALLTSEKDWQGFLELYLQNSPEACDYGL
LYPLA1 confirm – LYPLA1 (human) inhibition, confirmation counter-screen. actives 69% (n = 480). recombinant LYPLA1, FP-Rh probe fluorescence polarization. AID 2233. inhibition, % at 5.9 µM. shares compounds with LYPLA1 inh;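 active = mean inhibition across replicates above the hit cutoff set in the primary screen, cut at about 15% in these data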;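 note: loss of FP-Rh probe labeling of LYPLA1 seen as lower polarization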
LYPLA2 conf – counter-screen for PME1 inhibitors: confirmation of human LYPLA2 inhibitors | shares compounds with LYPLA2 inh | inhibition, % at 5.9 µM | recombinant LYPLA2, FP-Rh probe fluorescence polarization | actives 72% (n = 1,100) | AID 2232;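 active = mean inhibition across replicates above the hit cutoff set in the primary screen, cut at about 26% in these data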;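 note: blocked labeling of the enzyme by serine hydrolase FP-Rh probe lowers polarization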
PAD4 FP conf – confirmation of human PAD4 inhibitors | shares compounds with PAD4 FP inh | recombinant PAD4, RCA probe fluorescence polarization | inhibition, % at 6.36 µM | actives 28% (n = 1,200);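 active = mean inhibition across replicates above the hit cutoff set by the earlier primary screen, cut at about 15% in these data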;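 note: inhibitors block active-site labeling by the probe so polarization falls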
Hits are given with their value; - = inactive; . = not tested or not shown. Only some compounds are listed: those with a hit (about 1.8% of all), similar ones and a draw of the others.

SMILES	LYPLA1 inh	PAD4 FP inh	Fam108B counter	PME-1 inh	LYPLA2 inh	GSTO1 inh	LYPLA1 confirm	LYPLA2 conf	others
CCCCN(C)C1=CC2=CC(=C(C#N)C#N)CCC2CC1 (centres undefined)	32	46	-	42	-	-	-	.	PAD4 FP conf=21
O=C1CCCN1CCCNc1ncnc2sccc12	-	-	-	-	-	-	.	.
COc1ccc(N(C)S(=O)(=O)c2cccc(C(=O)OCC(=O)NCc3ccccc3OC)c2)cc1	-	-	-	-	-	-	.	.
O=C(C1CCCCCC1)N1CC[C@@H](N2CCC(O)CC2)[C@H](O)C1	-	-	-	-	-	-	.	.
CC(C)CN(C(=O)COC(=O)c1ccccn1)c1c(N)n(Cc2ccccc2)c(=O)[nH]c1=O	-	-	-	-	-	-	.	.
Cc1ccc(C)c(C(=O)CCC(=O)N2CCN(c3cccc(C(F)(F)F)c3)CC2)c1	37	-	.	-	57	.	44	64
Cc1ccc(CN2CCN(/N=C/C=C/c3ccccc3[N+](=O)[O-])CC2)cc1	33	-	-	-	71	-	53	77
CCN(CC)c1cccc(OC2=NS(=O)(=O)c3ccccc32)c1	15	65	-	-	-	-	-	.	PAD4 FP conf=-
COc1cc(OC)c2cc(C(=O)N[C@H](C(=O)N3CCC[C@H]3C(=O)O)C(C)C)n(C)c2c1	-	-	-	-	-	-	.	.
COc1ccc(C(=O)NC(C)c2cnn(-c3ccccn3)c2C)o1 (centres undefined)	-	-	-	-	-	-	.	.
Cn1c(=O)oc2cc(S(=O)(=O)N3CCC(C(=O)N4CCN(c5ccc(F)cc5)CC4)CC3)ccc21	-	-	-	-	44	-	.	39
CN(Cc1ccc(Cl)s1)C(=O)CSc1nnc(C2CC2)n1C1CC1	-	-	.	-	-	.	.	.
Cc1cc(C)n2nc(CC(=O)NNC(=O)c3ccccc3Cl)nc2n1	-	-	-	-	-	-	.	.
COc1cc(COc2ccc3c(C)c(Cc4ccccc4)c(=O)oc3c2)cc(OC)c1OC	17	-	-	-	50	-	36	57
CN(C)c1ccc(S(=O)(=O)NCC(=O)N2CCN(c3ccccc3)CC2)cc1[N+](=O)[O-]	18	-	-	-	28	-	24	26
CC(=O)c1ccc(N2CCN(C(=O)C3CCN(S(=O)(=O)Cc4ccccc4)CC3)CC2)cc1	-	-	-	-	36	-	.	33
Cc1c(C)c2cc(Cl)c(O)c(CN(C)C)c2oc1=O	-	-	-	-	-	-	.	.
Cc1cc(OCc2cc(C(=O)N3CCC(Oc4cccnc4)CC3)no2)cc(C)c1Cl	30	-	-	-	59	-	33	62
O=C(NNc1ccccc1[N+](=O)[O-])Nc1cccc(Cl)c1	-	-	-	-	40	-	.	46
COc1ccc(CCNCc2ccc(OCc3ccccc3)cc2)cc1	-	-	-	-	32	-	.	30
COc1ccc(N2CCN(C(=O)C3CCN(S(=O)(=O)c4ccc5c(c4)oc(=O)n5C)CC3)CC2)cc1	-	-	-	-	32	-	.	41
Cc1cc(C(=O)COc2cccc3cccnc23)c(C)n1C	21	-	-	-	29	-	-	-
O=C(c1ccco1)N1CCN(C(=S)Nc2ccc(F)cc2)CC1	-	-	-	-	-	-	.	.
Cc1ccccc1NC(=O)Cc1nnc(SCC(=O)NC2CCCCC2)n1C	-	-	-	-	-	-	.	.
CCOc1ccc(C(=O)NC(=S)Nc2ccccc2OC)cc1[N+](=O)[O-]	-	-	-	-	-	-	.	.
SMILES	LYPLA1 inh	PAD4 FP inh	Fam108B counter	PME-1 inh	LYPLA2 inh	GSTO1 inh	LYPLA1 confirm	LYPLA2 conf	others
CN1CC=C2C(C#N)=C(N)C(C#N)(C#N)[C@H](c3ccoc3)[C@H]2C1	14	22	-	-	-	41	-	.	PAD4 FP conf=-
Cc1ccc(NC(=S)N/N=C2\CC(C)(C)Oc3ccc(O)cc32)cc1	-	-	-	-	-	-	.	.
CC(C)(C)OC(=O)NCCc1nnc(SCc2c(Cl)cccc2Cl)o1	-	-	-	-	-	-	.	.
CCN(CC)CCOC(=O)c1cc(Cl)c(N)cc1OC	-	-	-	-	-	-	.	.
CC(=O)N1CCC2(CC1)C/C(=N\NC(=S)Nc1ccc(C)cc1)c1cc(O)ccc1O2	22	-	-	-	50	-	31	54
O=C(Nc1ccc(N2CCN(C(=O)c3ccco3)CC2)cc1)c1cc(Br)ccc1Cl	-	-	.	-	44	.	.	49
C/C(=C\c1ccccc1)CN1CCN(c2cccc(Cl)c2)CC1	25	-	-	-	37	-	42	44
CC(C)(C)N1C(=O)c2ccc(C(=O)O)cc2C1=O	-	-	-	-	-	-	.	.
O=C(c1ccc2n[nH]nc2c1)N1CCN(c2ccc(C(F)(F)F)cn2)CC1	67	-	.	-	62	.	58	70
Cc1n[nH]c(=O)c2c(NC(=O)CSc3nc4ccccc4c(=O)n3CCCOC(C)C)oc(C)c12	-	-	-	-	-	-	.	.
O=C(NCCC1=CCCCC1)C1CCN(S(=O)(=O)c2ccccc2)CC1	-	-	-	-	28	-	.	-
COCCn1c(=O)[nH]c2cc(C(=O)NCCN3CCN(c4cccc(Cl)c4)CC3)ccc2c1=O	-	-	-	-	45	-	.	36
O=C(COC(=O)/C=C/c1cccc(Br)c1)Nc1cccc(S(=O)(=O)NC2=NCCC2)c1	-	-	.	-	-	.	.	.
COc1cc(/C=C2/SC(=O)NC2=O)ccc1Oc1ccc([N+](=O)[O-])cc1[N+](=O)[O-]	-	-	-	-	-	-	.	.
Nc1ccc(N2CCOCC2)c2nonc12	70	81	-	-	70	86	-	.	PAD4 FP conf=-
O=C(CSc1nnc(CNC(=O)c2cccc(C(F)(F)F)c2)o1)NC1CCCC1	-	-	-	-	-	-	.	.
CCCCCCC1CCC(C(=O)Nn2c(C)nc3ccccc3c2=O)CC1 (centres undefined)	-	-	-	-	46	-	.	37
CC1(OC(=O)c2ccco2)C(=O)C=C2C=C(C3CC3)OC=C2C1=O (centres undefined)	21	20	-	-	-	-	15	.	PAD4 FP conf=-
O=C(NC(=S)Nc1ccc2[nH]c(=O)[nH]c2c1)c1ccccc1F	-	-	-	-	-	-	.	.
Cc1ccc(O)c(NC(=O)c2ccc3c(c2)C(=O)N(Cc2cccnc2)C3=O)c1	-	-	-	-	-	-	.	.

Source: PubChem BioAssay
